High-throughput results (PubChem BioAssay)
Rab9 promoter act = activators of Rab9 promoter | Huh7 Rab9 promoter-luciferase reporter, luminescence, 24 h | Potency, µM (highest dose often 9.22 µM), hits mostly activators | 2.8% of 320,000 active; further: nearly all actives have a fitted effect of over 60% in size
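Measured in stably transfected Huh7 cells bearing a Rab9 promoter–luciferase construct: 24 h compound treatment at 37 °C, followed by luminescence detection.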
ELG1 DNA repair = blocks ELG1-dependent DNA repair in HEK293T cells | Potency, µM (series often up to 46.1 µM), most hits filed as inhibitors | HEK293T ELG1-luciferase reporter, luminescence, 16 h; DNA damage induced by 5-fluorouridine | 2.3% of 330,000 active; further: nearly all actives have a fitted effect of over 55% in size
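Reporter activity after DNA damage by 5-fluorouridine is monitored. Compound-treated cells incubate 16 hr at 37 °C, then ONE-Glo is added for 30 min before luminescence reading.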
ELG1 genotox = induces genotoxicity in HEK293T cells with luciferase-tagged ELG1; HEK293T ELG1-luciferase reporter, luminescence, 16 h; AID 504466; 1.3% of 330,000 active; Potency, µM (highest dose often 46 µM), hits mostly activators; further: nearly all actives have a fitted effect of over 60% in size
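Cells (2,000/well) expressing the ELG1-luciferase fusion are dosed by pin tool and kept 16 hr at 37 °C, 5% CO2. Signal comes from ONE-Glo luciferase reagent after 30 min at room temperature.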
FLuc counter = inhibits or activates purified firefly luciferase, miR-21 counter-screen; 6.9% of 360,000 active; purified FLuc, Km substrates, luminescence inhibition; Potency, µM (series often up to 57.5 µM), actives largely listed as inhibitors; AID 588342; P08659; further: nearly all actives have a fitted effect of over 55% in size
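Purified P. pyralis luciferase (10nM final) with 10uM D-luciferin and 10uM ATP (Km levels) in 50mM Tris acetate pH 7.5, 10mM Mg acetate, 0.01% Tween-20, 0.05% BSA; qHTS 6-point titration, ~60 µM downward; luminescence read.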
NPC1 promoter act = activates the NPC1 promoter | Huh7 NPC1 promoter luciferase reporter, 24 h | Potency, µM (top dose mostly 9.22 µM), actives largely listed as activators | 2.4% of 320,000 active; further: nearly all actives have a fitted effect of over 60% in size
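Stable NPC1-promoter luciferase Huh7 line; cpd (DMSO) 24 h, 37 °C, 5% CO2; Amplite luciferase reagent 10 min RT; luminescence readout. qHTS format.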
SMN2 splice up = enhancers of SMN2 splice variant expression; AID 1458; HEK293 SMN2-luciferase splicing reporter, luminescence, 30-36 h; Potency, µM (top dose mostly 46.1 µM), actives largely listed as activators; 2.8% of 210,000 active; further: nearly all actives have a fitted effect of over 55% in size
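qHTS luciferase splicing reporter: luminescence rises when SMN2 exon 7 is included in transfected HEK293 cells. Compound exposure lasted 30-36 h at 37C, with 4.5 mM final sodium butyrate as control, followed by a ONE-Glo read.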
ELG1 FLuc counter = luciferase inhibition in cell-free luciferin readout for ELG1 hits; shares compounds with ELG1 DNA repair; cell-free firefly luciferase luminescence counter-screen, ViewLux; Potency, µM (titrated, usually from 46.1 µM), hits mostly inhibitors; 3% of 350 active; AID 624247
ELG1 Luc conf = confirmation of human ELG1-dependent DNA repair inhibitors | Potency, µM (doses to about 46.1 µM), most hits filed as inhibitors | 68% of 670 active | HEK293T ELG1-luciferase levels, luminescence; cells co-treated with 5-fluorouridine | shares compounds with ELG1 DNA repair; further: nearly all actives have a fitted effect of over 55% in size
Target sequence (Q96QE3 whole entry, looked up): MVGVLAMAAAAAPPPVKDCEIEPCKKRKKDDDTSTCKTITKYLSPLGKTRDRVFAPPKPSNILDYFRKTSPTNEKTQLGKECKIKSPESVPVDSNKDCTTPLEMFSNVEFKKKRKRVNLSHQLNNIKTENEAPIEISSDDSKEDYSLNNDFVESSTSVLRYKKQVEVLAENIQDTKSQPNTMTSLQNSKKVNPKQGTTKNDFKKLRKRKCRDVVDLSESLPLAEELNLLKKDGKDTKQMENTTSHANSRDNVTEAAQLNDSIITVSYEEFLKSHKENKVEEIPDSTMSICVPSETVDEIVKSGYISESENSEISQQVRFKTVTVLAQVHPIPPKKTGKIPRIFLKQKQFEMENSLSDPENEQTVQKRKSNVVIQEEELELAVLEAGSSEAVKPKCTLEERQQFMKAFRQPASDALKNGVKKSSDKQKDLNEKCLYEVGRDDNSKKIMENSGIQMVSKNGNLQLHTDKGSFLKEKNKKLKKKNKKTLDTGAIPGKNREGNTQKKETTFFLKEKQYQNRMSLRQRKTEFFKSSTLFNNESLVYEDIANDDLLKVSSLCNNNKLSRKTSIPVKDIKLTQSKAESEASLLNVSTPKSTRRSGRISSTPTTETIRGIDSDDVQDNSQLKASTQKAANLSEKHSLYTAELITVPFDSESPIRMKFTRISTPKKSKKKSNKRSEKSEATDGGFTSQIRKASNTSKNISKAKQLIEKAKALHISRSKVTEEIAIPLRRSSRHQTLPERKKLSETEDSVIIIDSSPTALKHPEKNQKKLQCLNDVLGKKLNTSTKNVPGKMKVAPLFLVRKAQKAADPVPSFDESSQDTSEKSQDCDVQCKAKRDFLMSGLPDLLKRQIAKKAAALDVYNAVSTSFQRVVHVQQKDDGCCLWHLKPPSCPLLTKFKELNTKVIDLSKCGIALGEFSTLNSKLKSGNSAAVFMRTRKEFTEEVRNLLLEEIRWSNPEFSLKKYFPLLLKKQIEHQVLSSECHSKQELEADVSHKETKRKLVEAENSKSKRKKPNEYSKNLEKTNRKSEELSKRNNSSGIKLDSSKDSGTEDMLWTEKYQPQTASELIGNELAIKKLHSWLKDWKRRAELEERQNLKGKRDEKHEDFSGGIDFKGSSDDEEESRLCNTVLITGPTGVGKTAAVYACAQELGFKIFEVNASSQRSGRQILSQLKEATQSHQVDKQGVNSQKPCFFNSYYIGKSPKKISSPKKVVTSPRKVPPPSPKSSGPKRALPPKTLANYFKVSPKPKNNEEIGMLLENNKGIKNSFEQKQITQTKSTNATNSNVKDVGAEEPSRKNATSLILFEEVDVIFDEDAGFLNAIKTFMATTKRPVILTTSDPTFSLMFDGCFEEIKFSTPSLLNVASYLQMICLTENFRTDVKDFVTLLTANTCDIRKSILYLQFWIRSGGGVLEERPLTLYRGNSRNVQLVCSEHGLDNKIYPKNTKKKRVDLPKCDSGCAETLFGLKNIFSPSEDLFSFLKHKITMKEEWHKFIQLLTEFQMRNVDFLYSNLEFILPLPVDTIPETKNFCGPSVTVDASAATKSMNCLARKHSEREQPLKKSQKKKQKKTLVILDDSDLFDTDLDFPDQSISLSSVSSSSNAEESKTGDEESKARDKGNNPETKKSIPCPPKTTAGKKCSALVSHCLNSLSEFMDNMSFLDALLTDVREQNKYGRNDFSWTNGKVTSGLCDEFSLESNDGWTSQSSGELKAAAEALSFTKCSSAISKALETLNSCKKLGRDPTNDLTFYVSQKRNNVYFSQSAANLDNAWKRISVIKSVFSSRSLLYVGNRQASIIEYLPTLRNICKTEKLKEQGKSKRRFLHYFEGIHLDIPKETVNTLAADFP
ELG1 MMS Luc = confirmation of human ELG1 repair inhibitors, MMS stimulated; shares compounds with ELG1 DNA repair; HEK293T luciferase-tagged ELG1 level, MMS stimulated; Potency, µM (top dose mostly 46.1 µM), actives largely listed as inhibitors; 53% of 670 active; further: nearly all actives have a fitted effect of over 60% in size
ELG1 5FU viab = confirmation of ELG1 repair inhibitors: viability with 5FU; shares compounds with ELG1 DNA repair; cell viability with 5-FU, ELG1-dependent repair; Potency, µM (highest dose often 46.1 µM), actives largely listed as cytotoxic; 670 tested, under 10 active; AID 624250;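 further: ELG1-luc HEK293T cells cotreated with 5-fluorouridine at 10 µM final; viability measured 16 h after compound addition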
ELG1 MMS viab = confirmation of ELG1 repair inhibitors: viability with MMS; shares compounds with ELG1 DNA repair; Cell viability with MMS, ELG1-dependent DNA repair; Potency, µM (highest dose often 46.1 µM), most hits filed as cytotoxic; 33% of 670 active;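 further: ELG1-luc HEK293T cells co-treated with 10 µM MMS; viability read 16 h after compound addition; nearly all actives have a fitted effect of over 60% in size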
ELG1 unstim viab = counter-screen for ELG1 repair inhibitors: unstimulated cell viability | shares compounds with ELG1 DNA repair | cell viability counter-screen, unstimulated, luminescence | Potency, µM (highest dose often 45.9 µM), actives largely listed as cytotoxic | 8% of 900 active;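 further: compound exposure lasted 16 hours before reading; nearly all actives have a fitted effect of over 55% in size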
FLuc enzyme = firefly luciferase inhibition counter-screen; shares compounds with ELG1 DNA repair; 10% of 350 active; Potency, µM (series often up to 57.5 µM), actives largely listed as inhibitors; purified firefly luciferase, luminescence counter-screen
Numbers stand for hits; - = inactive; ? = inconclusive; . = not tested or not shown. The list is not random: actives were taken first. Their share in the collection is about 9.2%. The call rests on the fitted dose curve; in most records, active means well fitted curve in the direction sought with a large enough effect; inconclusive means small, poorly fitted or top-dose-only effect, or another doubt; inactive means no such curve, though single readings can be large; an effect the other way counts as inactive or inconclusive.

SMILES	Rab9 promoter act	ELG1 DNA repair	ELG1 genotox	FLuc counter	NPC1 promoter act	SMN2 splice up	ELG1 Luc conf	ELG1 MMS Luc	ELG1 5FU viab	ELG1 MMS viab	ELG1 unstim viab	others
COc1ccc(C[C@H](N)C(=O)N[C@H]2[C@@H](O)[C@H](n3cnc4c(N(C)C)ncnc43)O[C@@H]2CO)cc1	-	2.51µM	-	-	-	.	3.15µM	1.58µM	?	2.23µM	2.23µM
COc1ccc(-c2cc(=O)[nH]c3ccccc23)cc1	-	-	-	-	-	.	.	.	.	.	.
CCCCCn1c2c(c(=N)c3ccccc31)CCC2	-	5.2µM	-	-	-	.	2µM	2.2µM	-	2.8µM	?	ELG1 FLuc counter=?;FLuc enzyme=-
Oc1oc(-c2ccccc2Br)nc1C=Nc1ccc(Br)cn1	-	-	-	-	-	-	.	.	.	.	.
CCc1ccccc1NC(=O)Cn1c(=O)n(-c2ccc(C)c(C)c2)c(=O)c2oc3ccccc3c21	.	.	.	-	.	.	.	.	.	.	.
CC(=O)Oc1ccc2c(C)c(CC(=O)N3CCN(C(=O)C4COc5ccccc5O4)CC3)c(=O)oc2c1C (centres undefined)	-	?	-	-	-	.	2.5µM	?	?	?	?	ELG1 FLuc counter=-;FLuc enzyme=-
O=C(NCCOc1ccccc1Cl)c1ncn[nH]1	?	?	?	?	-	.	.	.	.	.	.
CN(CC1CCCO1)S(=O)(=O)c1ccc(C(=O)Nc2nc3cc4c(cc3s2)OCO4)cc1 (centres undefined)	-	2.6µM	-	-	-	.	4.4µM	1.1µM	-	1.1µM	?
COCc1ccc(-c2c(-c3cc(OC)cc(OC)c3)oc(=O)c3cc(OC)c(OC)cc23)cc1	-	0.58µM	-	?	-	.	5µM	-	?	-	?	ELG1 FLuc counter=-;FLuc enzyme=?
O=C(c1cc(C(F)(F)F)cc(C(F)(F)F)c1)N1CCC2(CCN(Cc3nccs3)CC2)CC1	.	.	.	.	.	-	.	.	.	.	.
Cc1cc(-c2nc3ccccc3s2)ccc1NC(=O)c1cc(Cl)ccc1Cl	.	.	.	-	.	?	.	.	.	.	.
Cc1c(Cl)cccc1NC(=O)CSc1ncnc2c1cnn2CCO	-	?	-	-	-	.	.	.	.	.	.
CCc1ccc(C2c3[nH]c4ccccc4c3CCN2C(=O)c2cc(C)nn2C)cc1 (centres undefined)	-	?	-	-	-	.	11.2µM	19.9µM	?	?	?
COc1ccc([N+](=O)[O-])cc1C1NN=C(c2ccccc2O)S1 (centres undefined)	-	?	-	?	-	-	.	.	.	.	.
O=C(COC(=O)c1ccco1)Nc1nc2c(F)c(F)c(F)cc2s1	-	-	-	-	-	.	.	.	.	.	.
CCOC(=O)[C@@H]1[C@H]2COc3ccc(Br)cc3[C@H]2N2C(=O)N(c3ccc(Cl)cc3)C(=O)[C@]12C	.	-	-	.	.	.	.	.	.	.	.
CCCCCC(=O)NC(=S)Nc1ccc(N2CCCCC2)c(Cl)c1	-	-	-	-	-	.	.	.	.	.	.
N#C/C(=C(/O)C(Cl)c1ccccc1)c1nc2ccccc2s1 (centres undefined)	?	?	?	?	-	-	.	.	.	.	.
